From PubChem BioAssay (NCATS)
Inconclusive results are not listed. Values without a mark were called inactive. Activity calls are given as the source filed them. The call rests on the fitted dose curve.

assay: Validation screen for inhibitors of Lassa infection (AID 463096); conditions: Lassa virus infection, cell-based; series mostly up to 46.1 µM; activity change, negative = inhibition: at the top concentration
On the % scale 0 is the no-effect control and ±100 the full control effect; potency means the concentration at half of the fitted maximal effect.

Compound	Potency	activity change, negative = inhibition
CN(C)C(=O)C(CCN1CCC(O)(c2ccc(Cl)cc2)CC1)(c1ccccc1)c1ccccc1	12.6 µM (active)	–
O=C1CCc2cc(OCCCCc3nnnn3C3CCCCC3)ccc2N1	–	-39.3%
O=C1NC(=O)C(c2ccccc2)(c2ccccc2)N1	–	4.52%
NC(=O)OCC(COC(N)=O)c1ccccc1	–	-18.8%
O=C1c2c(O)ccc(O)c2C(=O)c2c(NCCNCCO)ccc(NCCNCCO)c21	0.282 µM (active)	–
COc1ccccc1OCC(O)CN1CCN(CC(=O)Nc2c(C)cccc2C)CC1 (stereo unspecified)	–	-0.707%
Nc1nc2c(ncn2COC(CO)CO)c(=O)[nH]1	–	3.28%
NC[C@H](O)c1ccc(O)c(O)c1	–	37.9%
CCCN1C[C@H](CSC)C[C@@H]2c3cccc4[nH]cc(c34)C[C@H]21	–	-13.4%
CC(C)NCC(O)c1ccc(O)c(O)c1 (stereo unspecified)	inactive	–
NS(=O)(=O)c1cc2c(cc1Cl)NC=NS2(=O)=O	–	7.75%
COc1cc2nc(N3CCN(C(=O)C4CCCO4)CC3)nc(N)c2cc1OC (stereo unspecified)	–	-13.9%
CN(C)CCOC(C)(c1ccccc1)c1ccccn1 (stereo unspecified)	–	29.4%
COc1ccc(Cl)cc1C(=O)NCCc1ccc(S(=O)(=O)NC(=O)NC2CCCCC2)cc1	–	-13.1%
NNCCc1ccccc1	–	19.3%
Cc1cnc(C(=O)NCCc2ccc(S(=O)(=O)NC(=O)NC3CCCCC3)cc2)cn1	–	24.3%

Compound	Potency	activity change, negative = inhibition
O=C(C1CCCCC1)N1CC(=O)N2CCc3ccccc3C2C1 (stereo unspecified)	–	-0.301%
Cn1cnc([N+](=O)[O-])c1Sc1ncnc2nc[nH]c12	–	-30.1%
CC[N+](C)(C)c1cccc(O)c1	–	-14.6%
CC(CN1c2ccccc2Sc2ccccc21)N(C)C (stereo unspecified)	–	-47%
CC(C)(C(=O)O)c1ccc(C(O)CCCN2CCC(C(O)(c3ccccc3)c3ccccc3)CC2)cc1 (stereo unspecified)	–	-3.89%
COC(=O)C1=C(C)NC(C)=C(C(=O)OCCN(C)Cc2ccccc2)C1c1cccc([N+](=O)[O-])c1 (stereo unspecified)	–	-5.1%
CCCC(CCC)C(=O)O	–	12.6%
NC(=O)NO	–	-12.9%
Oc1ccc(C2CNCCc3c2cc(O)c(O)c3Cl)cc1 (stereo unspecified)	–	26.6%
CCCN(CCC)CCc1cccc2c1CC(=O)N2	–	23.4%
Clc1ccc(C(c2ccccc2Cl)C(Cl)Cl)cc1 (stereo unspecified)	–	-9.72%
CCOC(=O)c1ncn2c1CN(C)C(=O)c1cc(F)ccc1-2	–	7.31%
CCC1(c2ccccc2)C(=O)NCNC1=O	–	36.3%
O=C(CCCN1CCC(O)(c2ccc(Cl)cc2)CC1)c1ccc(F)cc1	–	-43%
O=C1N=C(O)CN1/N=C/c1ccc(-c2ccc([N+](=O)[O-])cc2)o1	–	24.7%
